PubChem BioAssay (NCATS)
Records with an inconclusive call do not appear.

Experiment: qHTS drug screen for cell cycle checkpoint inhibitors in PARPi-resistant BRCA-mutant ovarian cancer cell lines. (AID 1963452)
Conditions: PEO1/OlaR viability, CellTiter-Glo luminescence, 96 h; measured here: PEO4 Z-AUC; stronger effect = lower value
How it was run: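 PEO1, PEO4 and PEO1/OlaR ovarian cancer cells, 600 per well, exposed 96 h at 37C to a dilution series. Viability read by CellTiter-Glo luminescence, normalized to DMSO and empty wells; activity summarized as Z-AUC.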

Structure (SMILES) | Z-AUC
Oc1ccc([C@@H]2Oc3ccc(O)cc3[C@@H]3CCC[C@@H]32)cc1 | -0.0299
C[C@H]1[C@@H](OC(=O)CCC(=O)O)O[C@@H]2O[C@@]3(C)CC[C@@H]4[C@H](C)CC[C@@H]1[C@@]24OO3 | -0.572
Cc1ccc(-n2[nH]c(C)c(N=Nc3cccc(-c4cccc(C(=O)O)c4)c3O)c2=O)cc1C | 0.208
CN(C)c1ccc2cc(C(=O)N[C@@H](CCCN=C(N)CCl)C(=O)NCc3ccccc3)ccc2c1 | 1.03
Oc1cc2c(cc1O)C1c3ccc(O)c(O)c3OCC1(O)C2 (stereo not drawn) | 1.39
CC(C)[C@H](CO)Nc1nc(Nc2cccc(Cl)c2)c2ncn(C(C)C)c2n1 | 0.284
CCOC(=O)C=C[C@H](C[C@@H]1CCNC1=O)NC(=O)[C@@H](CC(=O)[C@@H](NC(=O)c1cc(C)on1)C(C)C)Cc1ccc(F)cc1 | 0.164
CC(C)n1cnc2c(NCCc3ccc(O)cc3)nc(-c3csc4ccccc34)nc21 | 0.466
CC(=O)SCC(Cc1ccccc1)C(=O)NCC(=O)OCc1ccccc1 (stereo not drawn) | 0.777
CCCCOc1ccc(C(=O)Nc2ccc(F)cc2F)cc1 | -0.905
C#Cc1cccc(Nc2ncnc3cc(OCCOC)c(OCCO)cc23)c1 | 0.173
Nc1nc(N)c2nc(-c3cccc(O)c3)c(-c3cccc(O)c3)nc2n1 | 0.781
CN(C)c1ccc(C(=O)NCCCCCCC(=O)NO)cc1 | -0.674
O=C(NC1CC1)c1cccc(-c2ccc3c(NC(=O)C4CC4)n[nH]c3c2)c1 | -0.0864
CCc1nc(-c2cccc(C)c2)c(-c2ccnc(NC(=O)c3ccccc3)c2)s1 | 0.812
COc1cc2c(cc1OC)[C@@H]1C(=O)c3ccc4c(c3O[C@@H]1CO2)C=CC(C)(C)O4 | -1.41
O=C(O)CCCCCC(=O)NN=C1CCCC1 | 1.15

Structure (SMILES) | Z-AUC
COc1ccc(S(=O)(=O)Nc2cc(-c3c(O)ccc4ccccc34)c(O)c3ccccc23)cc1 | 0.118
NC1=N[C@H]2[C@H](CS[C@H]2CCCCC(=O)O)N1 | 0.00068
C=CC(=O)N1CCc2ccc(-n3c(=O)ccc4cnc5ccc(-c6cnn(C)c6)cc5c43)cc21 | -0.334
CN(C)CC(=O)N1CCC(c2ccc(NC(=O)c3ncc(C#N)[nH]3)c(C3=CCCCC3)c2)CC1 | -0.584
O=C(CCCCCCC(=O)Nc1cccnc1)NO | 0.136
Cc1cnc(NC(=O)Nc2cc(Br)c(C)cc2OC[C@@H]2CNCCO2)cn1 | -0.00574
c1ccc2c(Oc3nc(Nc4ccc(N5CCOCC5)cc4)c4ncn(C5CCCCC5)c4n3)cccc2c1 | 1.58
C[C@H](NC(=O)Cc1cc(F)cc(F)c1)C(=O)N[C@H](C(=O)OC(C)(C)C)c1ccccc1 | -0.265
COc1ccc(C[C@@H](C)[C@@H](C)Cc2ccc(OC)c(OC)c2)cc1OC | 0.0624
C=C(C)[C@@H]1CC[C@]2(C(=O)O)CC[C@]3(C)[C@H](CC[C@@H]4[C@@]5(C)CC[C@H](O)C(C)(C)[C@@H]5CC[C@]43C)[C@@H]12 | 0.86
CC(C)c1cc(C(C)C)c(CC(=O)NS(=O)(=O)Oc2c(C(C)C)cccc2C(C)C)c(C(C)C)c1 | 1.13
N#Cc1cc(NC(=O)Nc2nnc(-c3ccncc3)s2)ccc1-c1cn[nH]c1 | 0.15
C[C@@H](NCc1cc2ccccc2[nH]1)c1cccc2ccccc12 | 0.0374
FC(F)c1nc2ccccc2n1-c1nc(N2CCOCC2)nc(N2CCOCC2)n1 | -0.858
NC(=O)Nc1sc(-c2ccc(F)cc2)cc1C(N)=O | -1.05
Oc1ccc(-c2ccc(-c3cc(Nc4cccc(CNC5CC5)c4)n[nH]3)cc2)c(O)c1 | 0.0871
NC(=NCCCCCCN=C(N)N=C(N)Nc1ccc(Cl)cc1)N=C(N)Nc1ccc(Cl)cc1 | -0.00855

Experiment: qHTS for identification of novel therapeutic agents for treatment of microphthalmiaassociated transcription factor (MiT) renal cell carcinoma (RCC) (AID 1963991)
Conditions: TFE3-RCC UOK109 viability, CellTiter-Glo, 48 h; measured here: UOK109 Z-AUC; stronger effect = lower value
How it was run: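 Curves over 11 concentrations were fitted to CellTiter-Glo luminescence, scaled between empty wells (0%) and DMSO (100%) viability. Cells were UOK109, UOK124 and UOK145 TFE3-fusion RCC lines at 500/well, exposed 48 hours at 37 C.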

Structure (SMILES) | z-score
C[C@@]12C[C@@]3(O)O[C@@H](O1)[C@]1(COC(=O)c4ccccc4)[C@@H]3C[C@@]12O[C@@H]1O[C@H](CO)[C@@H](O)[C@H](O)[C@@H]1O | -0.0471
O=C1c2c(O)cccc2[C@@H]([C@@H]2O[C@H](CO)[C@@H](O)[C@H](O)[C@H]2O)c2cc(CO)cc(O)c21 | 0.509
C=C(C)[C@@H]1CC[C@]2(C(=O)O)CC[C@]3(C)[C@H](CC[C@@H]4[C@@]5(C)CC[C@H](O)C(C)(C)[C@@H]5CC[C@]43C)[C@@H]12 | 0.38

Same assay, conditions: TFE3-RCC viability, CellTiter-Glo, 48 h; measured here: UOK124 Z-AUC; stronger effect = lower value

Structure (SMILES) | z-score
C[C@@]12C[C@@]3(O)O[C@@H](O1)[C@]1(COC(=O)c4ccccc4)[C@@H]3C[C@@]12O[C@@H]1O[C@H](CO)[C@@H](O)[C@H](O)[C@@H]1O | 0.702
O=C1c2c(O)cccc2[C@@H]([C@@H]2O[C@H](CO)[C@@H](O)[C@H](O)[C@H]2O)c2cc(CO)cc(O)c21 | 0.726
C=C(C)[C@@H]1CC[C@]2(C(=O)O)CC[C@]3(C)[C@H](CC[C@@H]4[C@@]5(C)CC[C@H](O)C(C)(C)[C@@H]5CC[C@]43C)[C@@H]12 | 0.714

Same assay, conditions: TFE3-RCC viability, CellTiter-Glo, 48 h; measured here: UOK145 Z-AUC; stronger effect = lower value

Structure (SMILES) | z-score
C[C@@]12C[C@@]3(O)O[C@@H](O1)[C@]1(COC(=O)c4ccccc4)[C@@H]3C[C@@]12O[C@@H]1O[C@H](CO)[C@@H](O)[C@H](O)[C@@H]1O | -0.0246
O=C1c2c(O)cccc2[C@@H]([C@@H]2O[C@H](CO)[C@@H](O)[C@H](O)[C@H]2O)c2cc(CO)cc(O)c21 | 0.571
C=C(C)[C@@H]1CC[C@]2(C(=O)O)CC[C@]3(C)[C@H](CC[C@@H]4[C@@]5(C)CC[C@H](O)C(C)(C)[C@@H]5CC[C@]43C)[C@@H]12 | 0.25
